The source of these data is PubChem BioAssay (Tox21).

Results filed as inconclusive are left out. Entries that show only a call come without a potency. Active and inactive are the calls of the source. Calls follow the shape of the dose curve; as a rule, active = well fitted cell-killing curve with a large enough effect in the repeat runs; inconclusive = weak or mixed curves, or effect the other way; inactive = no such curve, though single readings can be large or run the other way.

The assay can be described thus: qHTS assay to identify small molecule antagonists of the retinoid-related orphan receptor gamma (ROR-gamma) signaling pathway - cell viability counter screen (AID 1159520). Also: nearly all actives have a fitted effect of over 50% in size. To be noted: Tet-on RORgamma CHO cells viability, ATP luminescence, 16 h; series mostly up to 92.4 µM. From the text:
U.S. Tox21 Program National Center for Advancing Translational Sciences [NCATS] NIH Chemical Genomics Center [NCGC] U.S. Environmental Protection Agency [EPA] National Institutes of Environmental Health Sciences [NIEHS] National Toxicology Program [NTP] U.S. Food and Drug Administration [FDA] Tox21 Assay Overview: Nuclear steroid hormone receptors are involved in many biological processes including inflammatory responses, cell proliferation, and apoptosis. Environmental factors or compounds disrupting these nuclear receptor pathways and gene expression may promote susceptibility to immunotoxicants and autoimmune diseases. One important group of these expression factors are the retinoid-related orphan receptors. To assess compounds that may interfere with the retinoid-related orphan receptor gamma (ROR-gamma) transcription factor, a cell-based luciferase assay was used. The CHO cell-based assay utilizes a TET-inducible ROR expression factor and ROR response element-LUC reporter gene. Reporter gene activity was induced using Doxycycline Hyclate and measured after 16 hr incubation. Tet-on ROR gamma CHO cells were used to screen against the Tox21 10K compound library for cytotoxicity by measuring the viability of the cells based on the quantitation of the ATP.
Tox21 Assay Protocol Summary: Tet-on ROR gamma CHO cells were dispensed at 1,000 cells in 4 uL of culture medium per well into white wall/solid bottom 1536-well plates using a Multidrop Combi (Thermo Scientific, Waltham, MA) dispenser. Following incubation at 37 C and 5% CO2 for 4 hr, 23 nL of compounds dissolved in DMSO, positive controls or DMSO only were transferred by a Pintool station (Kalypsys, San Diego, CA) and after 2 hr incubation at 37 C, one ul of 1 uM (final concentration) of Doxycycline Hyclate was added to all the wells by using a Flying Reagent Dispenser (FRD) (Aurora Discovery, San Diego, CA). After 16 hr incubation at 37 C and 5% CO2, 5 uL of CellTiter-Glo reagent (Promega Corporation, Madison, WI) was added to each assay plate using FRD. After 30 min incubation at room temperature, luminescence was quantified on a ViewLux plate reader (Perkin Elmer, Waltham, MA).
A general note: In qHTS, concentration-response curves come from the screen itself.
With `O=C(Cl)c1ccccc1`, the Potency result was “inactive”.

For the compound `CCOP(=O)(CN(CCO)CCO)OCC`, the Potency entry was “inactive”.

Regarding `O=c1[nH]oc2c1CCNC2`, the Potency result was “inactive”.

Regarding `Cn1c(CCCC(=O)O)nc2cc(N(CCCl)CCCl)ccc21`, the Potency result was “inactive”.

For the compound `CCN[C@H](C)Cc1cccc(C(F)(F)F)c1`, the Potency entry was “inactive”.

Turning to `CC(Cc1ccccc1)NCCn1cnc2c1c(=O)n(C)c(=O)n2C` (stereo not given), the Potency result is “inactive”.

In the case of `C/C=C/CC#N`, the Potency entry was “inactive”.

For `CCOC(=O)N(C)N=O`, the Potency entry was “inactive”.

`O=C(O)C(F)(F)C(F)(F)C(F)(F)C(F)(F)C(F)(F)C(F)(F)F`: the Potency result was “inactive”.

For `CCN(CCO)CCO`, the Potency result is “inactive”.

As to `CC(C)(C1CCC(O)CC1)C1CCC(O)CC1` (stereo not given), the Potency result is “inactive”.

Take `N#CN`: the Potency entry was “inactive”.

Consider `O=C(O)c1c(Cl)ccc2cc(Cl)cnc12`, for which the Potency entry was “inactive”.

`C[N+]1(C)CCCCC1`: the Potency result was “inactive”.

With `C=C1C[C@@H]2[C@H](CC[C@]3(C)C(=O)CC[C@@H]23)[C@@]2(C)C=CC(=O)C=C12`, the Potency result was “inactive”.

Take `CC(C)(N)Cc1ccc(Cl)cc1`: the Potency result is “inactive”.

As for `CCCC(C)C1(CC)C(=O)N=C(S)NC1=O` (stereo not given), the Potency entry is “inactive”.

As for `COc1cc(CCN)cc(OC)c1OC`, the Potency result is “inactive”.

`COc1cccc([C@@]2(O)CCCC[C@@H]2CN(C)C)c1`: the Potency result was “inactive”.

In the case of `C[C@]12C=CC(=O)C=C1CC[C@@H]1[C@@H]2CC[C@@]2(C)[C@H]1CC[C@]2(C)O`, the Potency result was “inactive”.

`Oc1ccc(Cc2ccc(O)cc2)cc1`: the Potency result is “inactive”.

Regarding `CCCCCCCCSC(=O)Oc1cc(Cl)nnc1-c1ccccc1`, the Potency entry is “inactive”.

For the compound `CNC(=O)Oc1cc(C)c(N(C)C)c(C)c1`, the Potency entry was “inactive”.

As to `CCOP(=S)(OCC)SCCl`, the Potency entry is “inactive”.

For the compound `C=C(Cl)CSC(=S)N(CC)CC`, the Potency entry is “inactive”.

Take `Clc1ccc(C(Cl)(Cl)Cl)cn1`: the Potency result is “inactive”.

Regarding `CCN(CC)CCOC(=O)C(O)(c1ccccc1)c1ccccc1`, the Potency entry is “inactive”.

With `CCC(=O)c1ccc(Cl)cc1`, the Potency result is “inactive”.

`ClCCN1CCCC1`: the Potency result is “inactive”.

As to `CCOC(=O)CCl`, the Potency result is “inactive”.

Take `CCCCS(=O)(=O)Cl`: the Potency result is “inactive”.

On to `CCOC(=O)c1ncn2c1CN(C)C(=O)c1c(I)cccc1-2`, for which the Potency entry is “inactive”.

In the case of `CCN[C@@H](C)Cc1ccccc1`, the Potency entry was “inactive”.

In the case of `COC(=O)c1ccccc1CS(=O)(=O)NC(=O)Nc1nc(OC)cc(OC)n1`, the Potency entry was “inactive”.

Turning to `CCN1CCCC1CNC(=O)C(O)(c1ccccc1)c1ccccc1` (stereo not given), the Potency entry was “inactive”.

As to `O=C(Cl)C(Cl)(Cl)Cl`, the Potency entry is “inactive”.

In the case of `CN(C)C1CCCCC1`, the Potency entry was “inactive”.

In the case of `[O-][Br+2]([O-])O`, the Potency result was “inactive”.

For the compound `CC(C)c1ccc(O)cc1`, the Potency result is “inactive”.

Regarding `ClC1=C(Cl)C2(Cl)C(CBr)CC1(Cl)C2(Cl)Cl` (stereo not given), the Potency entry is “inactive”.
